Active and inactive are the calls of the source. The calls were made as follows: active = hit-call score of the fitted dose curve at least 0.9, where 1 is the maximum; inactive = score below 0.9.
Legend:
Conditions in all cases: mRNA level, 48 h; actives raise or lower the signal
[1] = read-out: Glutamate-cysteine ligase catalytic (GCLC), GCLC (gene 2729); experiment: LTEA_HepaRG_GCLC: Life Technologies and Expression Analysis (LTEA) Assay for Glutamate-cysteine ligase catalytic (GCLC) using HepaRG (AID 2283498)
Summary of the method: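 HepaRG, 48 h exposure, 8-pt half-log series from 100 uM, 0.5% DMSO vehicle; TaqMan qRT-PCR for GCLC mRNA, housekeeping-normalized; bidirectional curve fit vs DMSO baseline.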

[2] = read-out: growth arrest and DNA damage 45 (GADD45G), GADD45G (gene 10912); experiment: LTEA_HepaRG_GADD45G: Life Technologies and Expression Analysis (LTEA) Assay for growth arrest and DNA damage 45 (GADD45G) using HepaRG (AID 2283499)
Summary of the method: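 Concentration-response in HepaRG: 48 h dosing, 0.5% DMSO, highest level 100 uM. GADD45G expression by qRT-PCR, normalised to endogenous controls; bidirectional fit to DMSO.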

[3] = read-out: Glutamate-cysteine ligase regulatory (GCLM), GCLM (gene 2730); experiment: LTEA_HepaRG_GCLM: Life Technologies and Expression Analysis (LTEA) Assay for Glutamate-cysteine ligase regulatory (GCLM) using HepaRG (AID 2283500)
Summary of the method: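 Endpoint is GCLM transcript level by qRT-PCR, normalized to three housekeeping genes, after 48 h chemical exposure of human HepaRG cells (0.5% DMSO vehicle, top 100 uM, half-log dilutions). Fitting was bidirectional relative to DMSO.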

[4] = read-out: Glutathione S-transferase M3 (GSTM3), GSTM3 (gene 2947); experiment: LTEA_HepaRG_GSTM3: Life Technologies and Expression Analysis (LTEA) Assay for Glutathione S-transferase M3 (GSTM3) using HepaRG (AID 2283501)
Summary of the method: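 Expression of GSTM3 is determined by qRT-PCR in human liver HepaRG cells treated 48 h with an 8-point half-log range from 100 uM in 0.5% DMSO.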

[5] = read-out: Heat shock 70 kDa protein 1 (HSPA1A), gene 3303; experiment: LTEA_HepaRG_HSPA1A: Life Technologies and Expression Analysis (LTEA) Assay for Heat shock 70 kDa protein 1 (HSPA1A) using HepaRG (AID 2283502)
Summary of the method: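 Cells were plated and cultured for 48 h, then switched to serum-free induction medium. Chemicals were added at eight half-log concentrations up to 100 uM for 48 h. RNA was then isolated and HSPA1A measured by qRT-PCR with bidirectional curve fitting against DMSO.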

[6] = read-out: Hypoxia-inducible factor 1-alpha (Homo sapiens) (UniProt Q16665); experiment: LTEA_HepaRG_HIF1A: Life Technologies and Expression Analysis (LTEA) Assay for Hypoxia-inducible factor 1 (HIF1A) Trancription factor using HepaRG (AID 2283503)
Summary of the method: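 HIF1A transcript level read by qRT-PCR (ACTB, GAPDH, POLR2A normalization) after 48 h chemical exposure of HepaRG cultures. Eight half-log concentrations, top 100 uM, 0.5% DMSO vehicle, duplicates; bidirectional curve fit against DMSO baseline.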

[7] = read-out: 3-Hydroxy-3-Methylglutaryl-CoA Synthase 2 (HMGCS2), HMGCS2 (gene 3158); experiment: LTEA_HepaRG_HMGCS2: Life Technologies and Expression Analysis (LTEA) Assay for 3-Hydroxy-3-Methylglutaryl-CoA Synthase 2 (HMGCS2) using HepaRG (AID 2283504)
Summary of the method: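 This steatosis marker was read as HMGCS2 mRNA change in HepaRG cells treated 48 h with up to 100 uM chemical. Normalisation used housekeeping genes; activity in either direction was fitted relative to 0.5% DMSO vehicle.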

HGF (gene 3082) = experiment: LTEA_HepaRG_HGF: Life Technologies and Expression Analysis (LTEA) Assay for Hepatocyte Growth Facto (HGF) using HepaRG (AID 2283505)
Summary of the method: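 Using HepaRG monolayers kept in 0.5% DMSO, chemicals were tested in duplicate over eight half-log concentrations from 100 uM for 48 h. Endpoint: HGF mRNA change relative to DMSO, normalized to ACTB/GAPDH/POLR2A.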

[8] = read-out: Insulin Like Growth Factor 1 (IGF1), IGF1 (gene 3479); experiment: LTEA_HepaRG_IGF1: Life Technologies and Expression Analysis (LTEA) Assay for Insulin Like Growth Factor 1 (IGF1) using HepaRG (AID 2283506)
Summary of the method: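 Cells are thawed, plated and cultured 48 h, then exposed in duplicate to chemical (highest 100 uM, half-log steps, 0.5% DMSO) for another 48 h. Total RNA is analysed by Fluidigm qRT-PCR for IGF1 expression relative to vehicle.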

[9] = read-out: Intercellular Adhesion Molecule 1 (ICAM1), ICAM1 (gene 3383); experiment: LTEA_HepaRG_ICAM1: Life Technologies and Expression Analysis (LTEA) Assay for Intercellular Adhesion Molecule 1 (ICAM1) using HepaRG (AID 2283507)
Summary of the method: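 Using the human liver line HepaRG, compounds are tested in duplicate over 48 h at concentrations up to 100 uM. Expression is determined by TaqMan qRT-PCR, normalized to endogenous controls, and analysed relative to 0.5% DMSO vehicle.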

[10] = read-out: Insulin-like growth factor-binding protein 1 (IGFBP1), IGFBP1 (gene 3484); experiment: LTEA_HepaRG_IGFBP1: Life Technologies and Expression Analysis (LTEA) Assay for Insulin-like growth factor-binding protein 1 (IGFBP1) using HepaRG (AID 2283508)
Summary of the method: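 HepaRG, 48 h, 8 conc. (max 100 uM, half-log), duplicates, 0.5% DMSO. Readout: TaqMan qRT-PCR, ACTB/GAPDH/POLR2A normalisation. Fit: bidirectional vs DMSO.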

[11] = read-out: Interleukin 6 (IL6), IL6 (gene 3569); experiment: LTEA_HepaRG_IL6: Life Technologies and Expression Analysis (LTEA) Assay for Interleukin 6 (IL6) using HepaRG (AID 2283509)
Summary of the method: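 qRT-PCR read-out of IL6 transcript, normalized to three housekeeping genes, after 48 h chemical exposure of HepaRG cells; 8-point half-log series, top 100 uM, 0.5% DMSO vehicle. Bidirectional curve fitting against DMSO baseline.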

[12] = read-out: Interleukin 6 Receptor (IL6R), IL6R (gene 3570); experiment: LTEA_HepaRG_IL6R: Life Technologies and Expression Analysis (LTEA) Assay for Interleukin 6 Receptor (IL6R) using HepaRG (AID 2283510)
Summary of the method: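 Cells were thawed, plated and cultured 48 h, then medium was changed to serum-free induction medium. Chemicals were added in duplicate (100 uM top, half-log steps, 0.5% DMSO) for 48 h. Lysates were analyzed by qRT-PCR for IL6R expression.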

[13] = read-out: Potassium channel subfamily K member 1 (KCNK1), KCNK1 (gene 3775); experiment: LTEA_HepaRG_KCNK1: Life Technologies and Expression Analysis (LTEA) Assay for Potassium channel subfamily K member 1 (KCNK1) using HepaRG (AID 2283511)
Summary of the method: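 HepaRG, 48 h exposure, 8-pt half-log series top 100 uM, 0.5% DMSO vehicle, duplicates. Readout: KCNK1 transcript by qRT-PCR (Fluidigm array), housekeeping-normalized; bidirectional curve fit relative to DMSO baseline.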

[14] = read-out: JUN Transcription Factor, JUN (gene 3725); experiment: LTEA_HepaRG_JUN: Life Technologies and Expression Analysis (LTEA) Assay for JUN Transcription Factor using HepaRG (AID 2283513)
Summary of the method: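 Read-out is JUN transcript level by TaqMan qRT-PCR, normalized to ACTB, GAPDH and POLR2A, after 48 h chemical treatment of HepaRG cells. Concentration-response spanned eight half-log points up to 100 uM in 0.5% DMSO.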

[15] = read-out: Lipase C (LIPC), LIPC (gene 3990); experiment: LTEA_HepaRG_LIPC: Life Technologies and Expression Analysis (LTEA) Assay for Lipase C (LIPC) using HepaRG (AID 2283514)
Summary of the method: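 HepaRG, 48 h exposure, 8-pt half-log series from 100 uM in 0.5% DMSO, duplicates. Readout: LIPC mRNA by Fluidigm qRT-PCR, housekeeping-normalized (ACTB/GAPDH/POLR2A). Gain or loss fitted bidirectionally against DMSO baseline.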

[16] = read-out: Lipoprotein lipase (LPL), LPL (gene 4023); experiment: LTEA_HepaRG_LPL: Life Technologies and Expression Analysis (LTEA) Assay for Lipoprotein lipase (LPL) using HepaRG (AID 2283515)
Summary of the method: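 HepaRG, 48 h exposure, 8-pt half-log dilutions from 100 uM, 0.5% DMSO vehicle, duplicates; qRT-PCR (Fluidigm array) of LPL mRNA vs housekeeping genes; bidirectional curve fit relative to DMSO baseline.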

[17] = read-out: MicroRNA 122 (MIR122), gene 406906; experiment: LTEA_HepaRG_MIR122: Life Technologies and Expression Analysis (LTEA) Assay for MicroRNA 122 (MIR122) using HepaRG (AID 2283516); also: the transcript read is the microRNA miR-122
Summary of the method: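 Human liver HepaRG cultures receive test chemicals for 48 h at eight half-log concentrations from 100 uM. Expression is quantified by qRT-PCR with ACTB/GAPDH/POLR2A normalization and fitted bidirectionally against 0.5% DMSO.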

[18] = read-out: matrix metalloproteinase-10 (MMP10), MMP10 (gene 4319); experiment: LTEA_HepaRG_MMP10: Life Technologies and Expression Analysis (LTEA) Assay for matrix metalloproteinase-10 (MMP10) using HepaRG (AID 2283517)
Summary of the method: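 Transcript levels come from Fluidigm qRT-PCR normalized to three housekeeping genes, with curves fitted bidirectionally against 0.5% DMSO. Human HepaRG cells were dosed for 48 hours at concentrations up to 100 uM.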

[19] = read-out: Keratin 19 (KRT19), KRT19 (gene 3880); experiment: LTEA_HepaRG_KRT19: Life Technologies and Expression Analysis (LTEA) Assay for Keratin 19 (KRT19) using HepaRG (AID 2283512)
Summary of the method: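 Readout is qRT-PCR of KRT19 mRNA, normalized to ACTB, GAPDH and POLR2A, from HepaRG cells treated 48 h with eight-point half-log dilutions topping at 100 uM. Activity in either direction is scored relative to 0.5% DMSO vehicle.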

Measured: AC50

Hypoxia-inducible factor 1-alpha (Homo sapiens), sequence (Q16665 whole entry, looked up): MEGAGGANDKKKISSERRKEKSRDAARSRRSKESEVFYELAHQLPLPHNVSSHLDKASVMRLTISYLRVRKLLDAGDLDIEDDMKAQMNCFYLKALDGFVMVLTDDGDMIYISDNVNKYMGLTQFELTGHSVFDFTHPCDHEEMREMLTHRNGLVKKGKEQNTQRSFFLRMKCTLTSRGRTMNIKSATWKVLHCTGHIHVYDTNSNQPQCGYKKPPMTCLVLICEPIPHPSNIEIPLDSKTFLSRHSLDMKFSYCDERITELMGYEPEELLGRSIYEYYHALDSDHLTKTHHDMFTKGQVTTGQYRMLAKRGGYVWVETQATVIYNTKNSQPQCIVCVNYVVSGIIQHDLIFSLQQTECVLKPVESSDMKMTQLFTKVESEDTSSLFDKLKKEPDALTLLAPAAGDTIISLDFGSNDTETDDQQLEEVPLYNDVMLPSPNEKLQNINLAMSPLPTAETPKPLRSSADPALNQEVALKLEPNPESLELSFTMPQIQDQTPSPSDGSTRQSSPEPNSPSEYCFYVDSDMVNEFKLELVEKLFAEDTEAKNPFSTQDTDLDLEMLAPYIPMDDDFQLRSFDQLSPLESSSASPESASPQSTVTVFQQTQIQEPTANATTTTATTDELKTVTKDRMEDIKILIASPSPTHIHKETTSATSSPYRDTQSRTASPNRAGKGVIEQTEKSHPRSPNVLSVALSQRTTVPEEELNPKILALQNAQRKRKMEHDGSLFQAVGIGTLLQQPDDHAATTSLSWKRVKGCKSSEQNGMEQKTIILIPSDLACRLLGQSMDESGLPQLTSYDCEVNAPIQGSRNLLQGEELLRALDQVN

COCC(C)O (stereo not given)
not listed: [19]
inactive: all other assays above

CCCCOCCO
not listed: [6] | [17] | [19]
inactive: all other assays above

CCc1nn(C2CCCCC2)c2cc(C3(C#N)CCC(C(=O)O)CC3)ccc12 (stereo not given)
inactive: [4] | [6] | HGF (gene 3082) | [12] | [14]
active: [1] 83.6 µM | [2] 85.5 µM | [3] 50 µM | [5] 12.2 µM | [7] 81.8 µM | [8] 57.3 µM | [9] 28.7 µM | [10] 75.7 µM | [11] 84.9 µM | [13] 13.1 µM | [15] 78.9 µM | [16] 37.2 µM | [17] 80.1 µM | [18] 81.6 µM

CC#C[C@]1(O)CC[C@H]2[C@@H]3CCC4=CC(=O)CCC4=C3[C@@H](c3ccc(N(C)C)cc3)C[C@@]21C
active: [1] 28.4 µM | [2] 40.8 µM | [3] 31.6 µM | [7] 75.9 µM | HGF (gene 3082) 85.2 µM | [8] 68.4 µM | [9] 26 µM | [10] 23.6 µM | [11] 37.4 µM | [13] 69 µM | [14] 33.7 µM | [15] 67.2 µM | [16] 76.2 µM | [18] 33.5 µM
inactive: [4] | [5] | [19]

CC(O)CO (stereo not given)
not listed: [6] | [12] | [17] | [19]
inactive: all other assays above

C[C@@H]1C[C@H]2[C@@H]3CCC4=CC(=O)C=C[C@]4(C)[C@@]3(F)[C@@H](O)C[C@]2(C)[C@@]1(O)C(=O)COP(=O)(O)O
not listed: [6] | [12] | [17]
inactive: all other assays above

CCCCCCCCC(=O)O
not listed: [6] | [12] | [19]
inactive: all other assays above

CCCCCCCCOC(=O)CCCCCCCCC(=O)OCCCCCCCC
not listed: [6] | [10] | [12] | [17] | [19]
inactive: all other assays above

Cc1cc(C)c(O)c(C)c1
not listed: [6] | [12] | [19]
inactive: all other assays above

c1ccc2c(c1)Cc1ccccc1-2
not listed: [6] | [12] | [19]
inactive: all other assays above

CC1=C(/C=C/C(C)=C/C=C/C(C)=C/C(=O)O)C(C)(C)CCC1
active: [3] 25.8 µM | [7] 23.9 µM | [8] 31.8 µM | [13] 10.2 µM
not listed: [5] | [6] | [9] | [12] | [19]
inactive: all other assays above

NC(=O)N(O)[C@@H]1C=C[C@H](Oc2cccc(Oc3ccc(F)cc3)c2)C1
active: [3] 50 µM | [5] 82.6 µM | [7] 40.6 µM | [8] 37.9 µM | [9] 37.3 µM | [10] 71.8 µM | [11] 38.6 µM | [13] 35.5 µM | [14] 76.6 µM | [15] 36.4 µM | [16] 50 µM | [18] 64.8 µM
inactive: [1] | [2] | [4] | HGF (gene 3082)

O=[N+]([O-])c1ccc(O)cc1
not listed: [6] | [12] | [17] | [19]
inactive: all other assays above

COc1ccc([N+](=O)[O-])cc1N
not listed: [6] | [12] | [19]
inactive: all other assays above

— PubChem BioAssay (EPA / NIEHS)
